Assay outcomes: PubChem BioAssay, Broad Institute
BioA inh – M. tuberculosis BioA enzyme inhibitors, primary screen, biochemical, plate reader, single point, HTS. 7,8-diaminopelargonic acid synthase BioA (Mycobacterium tuberculosis). purified M. tuberculosis BioA enzyme. inhibition, % at 9.99 µM. 0.096% of 360,000 active. AID 602481, 2012; in the data active = inhibition above about 40%; inconclusive = no clear call, values can overlap the other calls
TcdB inh – TcdB glycohydrolase inhibitors, primary screen, biochemical, single point, plate reader; inhibition, % at 9.99 µM; 0.24% of 350,000 active; TcdB glycohydrolase enzymatic assay; in the data active = inhibition above about 10%
PrP 5UTR inh – inhibition of PrP 5' UTR reporter expression; cell-based PrP 5' UTR mRNA reporter, plate reader; 0.35% of 340,000 active; inhibition, % (no concentration beside the values); in the data active = inhibition above about 52%
Y pestis TopoI – Yersinia pestis topoisomerase I inhibitors, primary screen, biochemical, cleavage product accumulation, plate reader, single point. Y. pestis Topo-I cleavage product accumulation. activity, % at 10 µM. 0.064% of 360,000 active; in the data active = activity above about 50%, passing the limit was not always enough; inconclusive = no clear call, values can overlap the other calls
PrP 5UTR single – prion 5' UTR mRNA inhibition, cherry-pick retest; shares compounds with PrP 5UTR inh; cell-based prion protein 5' UTR reporter, plate reader; inhibition, % at 2.5 µM; 48% of 1,100 active; AID 504592, 2011; in the data active = inhibition above about 54%; inconclusive = no clear call, values can overlap the other calls
Each line names hits and unclear results; the compound was inactive in the other large screens (follow-up assays come after a bar, where shown); ! = not active in a repeat. Compounds with a hit are over-represented: about 0.53% of the library has one in this group of screens.

CCN1C(=O)[C@H]2[C@H]3CN=C(SCC4CC4)N3[C@@](Cc3ccccc3)(C(=O)OC)[C@H]2C1=O	PrP 5UTR inh 64 | PrP 5UTR single inactive
CO[C@@H]1CN(C)C(=O)c2ccc(NS(=O)(=O)c3cccc(F)c3)cc2OC[C@@H](C)NC[C@@H]1C	none (no result: BioA inh, PrP 5UTR inh, Y pestis TopoI)
Cc1ccc2c([N+](=O)[O-])cccc2n1	none (no result: BioA inh, TcdB inh)
COc1cccc(C2C(C(=O)c3cc4ccccc4o3)=C(O)C(=O)N2c2cc(C)on2)c1 (configuration not stated)	none
COc1ccc(C(=O)NC(=O)Nc2cc(C)ccn2)cc1	PrP 5UTR inh 61 | PrP 5UTR single 64
C(=N\Nc1nc2ccccc2[nH]1)/c1ccccc1	PrP 5UTR inh 55 | PrP 5UTR single inactive
N/C(=N\OC(=O)c1cc(Br)ccc1Cl)c1ccccn1	none (no result: BioA inh)
COc1ccc(C(Nc2ccccn2)c2oc(CO)cc(=O)c2O)cc1 (configuration not stated)	PrP 5UTR inh 61.5 (no result: BioA inh) | PrP 5UTR single inactive
N/C(=N\OC(=O)c1ccc(Cl)cc1Cl)c1ccccn1	PrP 5UTR inh 79 (no result: TcdB inh) | PrP 5UTR single 55
CO[C@@H]1CN(C)C(=O)c2cc(NC(=O)NC3CCCCC3)ccc2OC[C@H](C)N(C)C[C@H]1C	none (no result: TcdB inh, PrP 5UTR inh, Y pestis TopoI)
O=C(NCCc1ccccc1)c1ccc2c(c1)OCCO2	PrP 5UTR inh 88 | PrP 5UTR single 83
CC(OC(=O)CCN=C1NS(=O)(=O)c2ccccc21)C(=O)NCc1ccccc1 (configuration not stated)	PrP 5UTR inh 66.6 | PrP 5UTR single inactive
Clc1ccc2[nH]c3c(NCCN4CCOCC4)ncnc3c2c1	none (no result: TcdB inh)
Cc1cc(C(=O)CSc2nnc3ccccn23)c(C)n1-c1ccccc1	PrP 5UTR inh 66.8 (no result: BioA inh, TcdB inh) | PrP 5UTR single 84.7
COc1cccc2c1C(CO)N1C(C#N)C3CC(C(=O)O)C(C1C2)N3C (configuration not stated)	PrP 5UTR inh 69 | PrP 5UTR single 75
Cc1nnc(NN2CCOCC2)[nH]c1=O	PrP 5UTR inh 84 | PrP 5UTR single inactive
O=C(COC(=O)c1ccc[nH]c1=O)Nc1ccc(N2CCCCC2)cc1	PrP 5UTR inh 62 | PrP 5UTR single inconclusive
CC(=O)OCC(=O)C1(O)CCC2C3CCC4CC(O)CCC4(C)C3C(=O)CC21C (configuration not stated)	none (no result: PrP 5UTR inh)
C=CCN(CC=C)S(=O)(=O)c1ccc(NC(=S)NC(=O)/C=C/c2ccccc2)cc1	PrP 5UTR inh 59 (no result: TcdB inh) | PrP 5UTR single inactive
COc1ccccc1-c1nnc(SCC(=O)NC2CCCCC2)o1	PrP 5UTR inh 76 | PrP 5UTR single inactive
CCNC(=O)C[C@H]1CC[C@H]2[C@H](COc3ccc(NC(=O)c4ccc(F)c(F)c4)cc3C(=O)N2C)O1	none (no result: PrP 5UTR inh, Y pestis TopoI)
O=C(NCCc1ccccc1)c1ccc2c(c1)OCCCO2	PrP 5UTR inh 92 | PrP 5UTR single 91
COc1ccccc1-c1nc(S(=O)(=O)c2ccccc2)c(N2CCCCC2)o1	none
CCN(CC)c1nc(Oc2ccc(C(=O)OC)cc2)nc(N2CCOCC2)n1	PrP 5UTR inh 82 (no result: BioA inh) | PrP 5UTR single inactive
COc1ccc(NC(=O)N2C[C@@H](O)COC[C@@H]3O[C@@H](CC(=O)N4CCCCC4)CC[C@H]32)cc1	none (no result: PrP 5UTR inh, Y pestis TopoI)
CC(C)C(NC(=O)C(C(C)C)N(C)C)C(=O)N(C)C(C(=O)N1CCCC1C(=O)N1CCCC1C(=O)NCc1ccccc1)C(C)C (configuration not stated)	PrP 5UTR inh 62 (no result: BioA inh) | PrP 5UTR single 89
C=C1CC(Cn2cc(Br)c(=O)[nH]c2=O)(c2ccc(-c3ccccc3)cc2)OC1=O (configuration not stated)	PrP 5UTR inh 61 (no result: BioA inh) | PrP 5UTR single 72
COC(=O)C1=C(c2ccc(-c3ccccc3)c(F)c2)C[C@@H]2CC[C@H]1N2C(=O)NCCO	none
CC(=O)n1cc(-c2ccncc2)c2ccccc21	PrP 5UTR inh 55 | PrP 5UTR single inactive
CCOC(=O)c1c(SCCN2CCCC2)n(-c2ccccc2)c(=S)n(-c2ccccc2)c1=O	PrP 5UTR inh 65 (no result: BioA inh) | PrP 5UTR single inactive
C[C@@H]1CN([C@H](C)CO)C(=O)Cc2cc(NC(=O)Nc3ccc4c(c3)OCO4)ccc2O[C@@H]1CN(C)S(=O)(=O)c1ccc(Cl)cc1	none (no result: PrP 5UTR inh, Y pestis TopoI)
CNC(=O)COC(=O)/C=C/c1ccc(F)cc1	none
Fc1cccc(/C=N/Nc2nc3ccccc3[nH]2)c1	none (no result: BioA inh, PrP 5UTR inh, Y pestis TopoI)
CCOC(=O)N1CCN(c2cc(=O)n(-c3ccc(OC)cc3)c(=O)[nH]2)CC1	none (no result: TcdB inh)
Fc1ccc2[nH]c3c(N4CCc5ccccc5C4)ncnc3c2c1	none (no result: PrP 5UTR inh)
CN1c2ccc(-c3cccc(F)c3)cc2[C@H]2[C@H](CCN2C(=O)c2cccc(F)c2)[C@@H]1CO	none (no result: BioA inh, PrP 5UTR inh, Y pestis TopoI)
Cc1ccc(CNC(=O)C2CCN(c3nnc(N4CCCC4=O)s3)CC2)cc1	PrP 5UTR inh 69 | PrP 5UTR single inactive
CCCN1C[C@@H](C)[C@@H](OC)CN(C)C(=O)c2cc(NC(=O)Nc3ccccc3F)ccc2OC[C@@H]1C	none (no result: TcdB inh, PrP 5UTR inh, Y pestis TopoI)
CN1CCc2c(c3ccccc3n2Cc2ccccc2)C1	PrP 5UTR inh 58! | PrP 5UTR single inactive
COC(=O)c1ccc(-n2c(C)cc(C(=O)CSc3ccc(NC(C)=O)cc3)c2C)cc1	none (no result: BioA inh, TcdB inh)
COc1ccc(NC(=O)N(C)C[C@@H]2Oc3ccc(NS(=O)(=O)c4ccc(F)cc4)cc3CC(=O)N([C@@H](C)CO)C[C@H]2C)cc1	none (no result: BioA inh, PrP 5UTR inh, Y pestis TopoI)
CCOC(=O)c1cc([N+](=O)[O-])sc1NC(=O)CC	none
O=C(c1ccccc1)n1ccc(-c2cnc(-c3ccccc3)s2)n1	PrP 5UTR inh 54 (no result: BioA inh, TcdB inh) | PrP 5UTR single inactive
CC1(C)CC[C@]2(C(=O)n3ccnc3)CC[C@]3(C)[C@H](C(=O)C=C4[C@@]5(C)C=C(C#N)C(=O)C(C)(C)[C@@H]5CC[C@]43C)[C@@H]2C1	PrP 5UTR inh 94 (no result: BioA inh) | PrP 5UTR single 97
Cc1cc(C(=O)COC(=O)c2ccccc2O)c(C)n1CC1CCCO1 (configuration not stated)	PrP 5UTR inh 89 | PrP 5UTR single 90
Cc1nc2ccccc2c(=O)n1/N=C/c1c(O)ccc2oc3c(c12)CCCC3	PrP 5UTR inh 60.8 (no result: BioA inh, TcdB inh) | PrP 5UTR single inactive
COc1ccc(CCNC(=O)c2ccc3c(c2)OCCO3)cc1	none (no result: BioA inh, TcdB inh)
Cc1cccc(NC(=O)C2Cc3ccccc3CN2C(=O)OCc2ccccc2)c1C (configuration not stated)	none (no result: BioA inh)
O=C(NCCN1C(=O)S/C(=C/c2cccnc2)C1=O)c1ccc(S(=O)(=O)N2CCCC2)cc1	PrP 5UTR inh 85 (no result: BioA inh) | PrP 5UTR single inactive
C[C@H](CO)N1C[C@H](C)[C@H](CN(C)Cc2ccc(C(=O)Nc3ccccc3N)cc2)Oc2c(NS(=O)(=O)c3cn(C)cn3)cccc2C1=O	none (no result: BioA inh, PrP 5UTR inh, Y pestis TopoI)
Cc1ccc(-c2cc3onc(-c4ccccc4)c3c(=O)n2C)cc1	PrP 5UTR inh 61 | PrP 5UTR single inactive
Cc1ccccc1N1C(=O)CC2(CCCC2)CC1=O	PrP 5UTR inh 82 | PrP 5UTR single inactive
O=C(Nc1nc2ccccc2[nH]1)c1ccccc1F	PrP 5UTR inh 84.6 (no result: TcdB inh) | PrP 5UTR single 85.0
COc1ccc(NC(=O)CSc2nnc(-c3cccc(O)c3)o2)cc1	none
COC(=O)C1=C(c2cccc(OCc3ccccc3)c2)C[C@@H]2CC[C@H]1N2C(=O)NCCCc1ccccc1	none
Cc1noc(C)c1NC(=O)Nc1ccc2c(c1)CC(=O)N([C@H](C)CO)C[C@@H](C)[C@@H](CN(C)Cc1ccc(Cl)c(Cl)c1)O2	none (no result: PrP 5UTR inh, Y pestis TopoI)
